The record followed here is PubChem BioAssay.

Structures are written as SMILES. Where “and” joins values, the source holds several entries; their conditions need not be identical. Identical values can stand only once. Records with an inconclusive call do not appear. Calls of active or inactive are those of the source. Unless noted, no cut-off is given here; in the data, nearly all actives have AC50 up to about 26 µM.

Assay [1] is described as follows: viability loss in pontine glioma line – cell-based, SU-DIPG-XVII, MIPE5.0, CellTiter-Glo, qHTS, dose response (AID 1347060).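 For AC50: cells exposed to compound for 48 hours before viability readout.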 The conditions noted are these: CellTiter-Glo ATP luminescence.
Assay [2] is described as follows: viability loss in pontine glioma line – cell-based, SU-DIPG-XIII, MIPE5.0, CellTiter-Glo, qHTS, dose response (AID 1347064; cut-off not given, nearly all actives have AC50 up to about 23 µM;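 for AC50: cells exposed to compound for 48 hours before the viability read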). The conditions noted are these: CellTiter-Glo ATP luminescence. (Cellular ATP, detected with luciferase, serves as a proxy for viable cell number.)
Assay [3] in a line: JHH-DIPG-1 glioma cell viability, MIPE5.0 library, CellTiter-Glo luminescence, qHTS (AID 1347067).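 Note: cells exposed to compound for 48 hours before readout.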 The conditions noted are these: JHH-DIPG-1 glioma viability, CellTiter-Glo ATP luminescence.
Assay [4] in a line: growth inhibition of DIPG cells – cell-based, MIPE5.0 library, qHTS (AID 1347068; cut-off not given, nearly all actives have IC50 up to about 30 µM;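 for IC50: cells exposed to compound for 48 hours before viability readout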). The conditions noted are these: SU-DIPG-XXV viability. (In general: Quantitative high-throughput screening tests each substance at several concentrations.)
A short description of assay [5]: viability loss in pontine glioma line – cell-based, SU-DIPG-XXV, MIPE5.0, CellTiter-Glo, qHTS, dose response (AID 1347065).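 Note: cells exposed to compound for 48 hours before ATP readout.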 The conditions noted are these: CellTiter-Glo ATP luminescence.
Assay [6] is described as follows: viability loss with induced miR-34 in A549 – imaging, A549 dox-inducible miR-34, nuclei and caspase counts, primary screen (AID 1347080;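 active = compounds whose cell count with miR-34 switched on is under 0.7 times the count with it off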). The conditions noted are these: A549 miR-34 inducible, Hoechst nuclei count, 48 h.
Assay [7] can be described thus: chitosan synthesis blockers in C. neoformans – flow cytometry, Cibacron Brilliant Red staining (AID 1347148; call rule not given here;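 note: compound exposure lasted three days at 37 degrees C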). The conditions noted are these: Cryptococcus neoformans chitosan, stronger effect = lower value; at 10 µM unless noted. (In flow cytometry, cells or beads pass a laser one at a time.)
A short description of assay [8]: compounds altering circadian rhythm period length – cell-based, LOPAC library, luminescence reporter (AID 2774; call rule not given here;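 note: values are relative to mean of DMSO wells on each plate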). The conditions noted are these: circadian reporter cells, at 7 µM, actives lie on both sides.
Assay [9] can be described thus: compounds altering viability of human ES cells (AID 493140; call rule not given here;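 note: cells exposed to compounds for four days before counting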). The conditions noted are these: human embryonic stem cell survival screen; stronger effect = higher value.
The nature of assay [10]: P. berghei load reduction in hepatocytes – cell-based, HepG2, luciferase luminescence, HepG2 viability, primary screen (AID 624349; in the data active = parasite load remaining mostly below about 12%, no sharp cut-off; inactive = mostly above about 10%;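 note: 100% = mean of DMSO negative control wells on the same plate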). The conditions noted are these: P. berghei liver stage in HepG2, luciferase luminescence, concentration not given here; parasite load remaining: stronger effect = lower value; viability: measured here: HepG2 viability without parasites.
Assay [11] concerns Hepatitis C virus NS3 helicase. In words: blockers of NS3h binding to ssDNA – biochemical, fluorescence polarization, LOPAC1280 library, primary screen (AID 687035; in the data active = inhibition above about 37%). The conditions noted are these: Purified HCV NS3 helicase, Cy5-dT15 ssDNA binding fluorescence polarization; stronger effect = higher value; concentration not given here.
The nature of assay [12]: compounds altering Cy5-DNA-NS3h complex signal – biochemical, LOPAC1280, artefact control for HCV NS3 helicase inhibitor project (AID 687037; call rule not given here). The conditions noted are these: Cy5-DNA-NS3h complex fluorescence interference counterscreen.
Assay [13] is described as follows: blockers of cellular phospholipid synthesis – cell-based, LOPAC library, screen 4, primary screen (AID 1347384; call rule not given here). The conditions noted are these: animal cells, phospholipid biosynthesis inhibition screen; at 10 µM.
Assay [14] is described as follows: galactose survival enhancers in mitochondrial complex I cybrids – cell-based, galactose medium, ATP luminescence, primary screen (AID 1645843;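 active = z-score of at least 1.8 in each of two replicates, scored against plate mean and spread of sample wells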;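 note: positive z means more ATP and so rescue of galactose-driven cybrid death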). The conditions noted are these: complex I mutant cybrid cells, 72 h, stronger effect = higher value.
The mark [15] stands for this setting: stronger effect = lower value, cell number ratio, induced over uninduced.
Where [16] appears, read: measured here: relative caspase fold change +Dox/-Dox.
Where [17] appears, read: measured here: total cells with miR-34 induction, stronger effect = lower value.
The mark [18] stands for this setting: measured here: total cells without miR-34 induction.

`Cn1cc(-c2nc(N[C@@H]3CCCC[C@@H]3N)c(F)c3c2C(=O)NC3)cn1`: the outcome in assay [1], in assay [2], in [3] and in assay [4] was inactive.

On to `CC(C)Cc1ccc([C@@H](C)C(=O)NS(C)(=O)=O)cc1`, for which the call in assay [1], in [2] and in [4] was inactive.

On to `Cc1nc2ccc(-n3ncc(C(=O)c4cc5ccccc5[nH]4)c3N)cc2[nH]1`, for which the AC50 in [1] is 468 nM (active); in assay [5], 833 nM (active).

As for `CNC(=O)[C@H](Cc1c[nH]c2ccccc12)NC(=O)[C@@H](CC(=O)NO)CC(C)C`, the call in [1], in [2], in assay [3] and in [4] was inactive. Besides, the fold change is 1.03 (inactive) in assay [6] (setting [15]) and 0.925 in [6] (setting [16]). For the same compound, the cell count in assay [6] (setting [17]) turned out to be 4790; in [6] (setting [18]), 4630. Also, the fold fluorescence in assay [7] is 4.97 [at 128.7 µM] (inactive).

For `CCn1nc(C2CCN(C(=O)CCO)CC2)nc1-c1cnc(N)c(-c2nnc(C(C)(C)C)o2)n1`, the concentration at half-maximal activity (AC50) in assay [1] was 5900 nM (active); in assay [5], 2090 nM (active).

Regarding `CON(C)C(=O)N1N=C(c2cc(F)ccc2F)S[C@@]1(CCCN)c1ccccc1`, the half-maximal activity concentration (AC50) is 5.25 nM (active) in [1] and 9.34 nM (active) in assay [5].

`Cn1c(=O)c(-c2c(Cl)cccc2Cl)cc2cnc(Nc3cccc(C(=O)O)c3)nc21`: the values for the AC50 in assay [1] and in [2] were 1480 nM (active) and 2350 nM (active), respectively. In addition, in assay [4], the result was inactive.

As for `C[C@@H]1CN(CC(=O)N2CC(C)(C)c3ncc(Cc4ccc(F)cc4)cc32)[C@@H](CN2CCOC[C@H]2C)CN1`, the compound was classed as inactive in assay [1], in [2], in [3] and in assay [4].

With `CCOC(=O)c1ccnc(CNCC(=O)N(CC)CCN(C)C)c1`, the call in [1], in assay [2] and in [4] was inactive.

Consider `CC(C)Oc1ccc(-c2nc(-c3cccc4c3CC[C@@H]4NCCO)no2)cc1C#N`, for which the AC50 is 20900 nM (active) in assay [1] and 16600 nM (active) in [5].

`CC1=C2[N-][C@H]([C@H](CC(N)=O)[C@@]2(C)CCC(=O)NC[C@@H](C)OP(=O)([O-])O[C@H]2[C@@H](O)[C@@H](n3cnc4cc(C)c(C)cc43)O[C@@H]2CO)[C@]2(C)N=C(C(C)=C3N=C(C=C4N=C1[C@@H](CCC(N)=O)C4(C)C)[C@@H](CCC(N)=O)[C@]3(C)CC(N)=O)[C@@H](CCC(N)=O)[C@]2(C)CC(N)=O.O.[Co+2]`: the result in [1] and in [5] was inactive.

As for `CCN(CC)C(=O)Cc1csc(NS(=O)(=O)c2cccc(Cl)c2C)n1`, the outcome in assay [1] and in assay [5] was inactive.

Take `O=S(=O)(c1cccc2c(I)cccc12)N1CCCNCC1`: the period change in assay [8] was 0.03 h (inactive). The survival in [9] is 70.8 (inactive). The parasite load remaining in assay [10] is 33.8% (inactive). Besides, the viability in assay [10] stood at 77.3%. The inhibition in assay [11] is -1% (inactive). Also, the fluorescence ratio (interference) in [12] is 0.9 (inactive). Besides, the compound was called inactive in assay [1], in assay [2], in assay [3] and in assay [13]. In addition, the fold change in [6] (setting [15]) is 0.977 (inactive) and 0.963 (inactive); in assay [6] (setting [16]), 0.686 and 1.04. For the same compound, the cell count was 7130 and 3010 in assay [6] (setting [17]); 7300 and 3130 in assay [6] (setting [18]). In [7], the fold fluorescence was 13.8 [at 120.1 µM] (inactive). Moreover, in assay [14], the z-score is -0.91 (inactive).

Take `CN1C(=O)c2sccc2N(C)c2nc(Nc3ccc(S(N)(=O)=O)cc3)ncc21`: the AC50 in assay [1] is 14800 nM (active); in [5], 3720 nM (active).

As for `Cc1cccc(-c2[nH]ncc2-c2ccc(F)c(-c3cnn(CCO)c3)c2)n1`, the outcome in assay [1] and in assay [2] was inactive. The IC50 in assay [4] was 26300 nM (active).

In the case of `CC#Cc1cncc(-c2ccc3c(c2)[C@@]2(N=C(C)C(N)=N2)C2(CCC(OC)CC2)C3)c1` (some centres not stated), the compound was classed as inactive in [1], in assay [2] and in assay [4].

One may read the AC50 as the concentration giving half of the maximal activity seen. What is called viability is a per cent measure of how many cells are alive, often set against a control. What is called inhibition is the change of the read-out against control, counted positive when it falls. Usually IC50 stands for the midpoint of a concentration-inhibition curve.
